The results in this text go back to PMC4336329 (PLoS ONE, 2015).

SMILES strings stand for the structures. Hit rate of the full screen: of about 310,000 compounds, about 14,000 (4.5%) showed an effect of 50% or more. The effect is printed as a negative number. The entries come from a sample that favours strong results as a whole.
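Note: peak tail current of the secondary pulse compared with the same well before compound.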

The target in this assay is human ether-à-go-go-related gene (hERG) potassium channel (human, UniProt Q12809). The assay is described as follows: primary screen, population patch clamp on CHO cells stably expressing hERG; higher = less effect of the substance.
human ether-à-go-go-related gene (hERG) potassium channel, sequence (Q12809 whole entry, looked up): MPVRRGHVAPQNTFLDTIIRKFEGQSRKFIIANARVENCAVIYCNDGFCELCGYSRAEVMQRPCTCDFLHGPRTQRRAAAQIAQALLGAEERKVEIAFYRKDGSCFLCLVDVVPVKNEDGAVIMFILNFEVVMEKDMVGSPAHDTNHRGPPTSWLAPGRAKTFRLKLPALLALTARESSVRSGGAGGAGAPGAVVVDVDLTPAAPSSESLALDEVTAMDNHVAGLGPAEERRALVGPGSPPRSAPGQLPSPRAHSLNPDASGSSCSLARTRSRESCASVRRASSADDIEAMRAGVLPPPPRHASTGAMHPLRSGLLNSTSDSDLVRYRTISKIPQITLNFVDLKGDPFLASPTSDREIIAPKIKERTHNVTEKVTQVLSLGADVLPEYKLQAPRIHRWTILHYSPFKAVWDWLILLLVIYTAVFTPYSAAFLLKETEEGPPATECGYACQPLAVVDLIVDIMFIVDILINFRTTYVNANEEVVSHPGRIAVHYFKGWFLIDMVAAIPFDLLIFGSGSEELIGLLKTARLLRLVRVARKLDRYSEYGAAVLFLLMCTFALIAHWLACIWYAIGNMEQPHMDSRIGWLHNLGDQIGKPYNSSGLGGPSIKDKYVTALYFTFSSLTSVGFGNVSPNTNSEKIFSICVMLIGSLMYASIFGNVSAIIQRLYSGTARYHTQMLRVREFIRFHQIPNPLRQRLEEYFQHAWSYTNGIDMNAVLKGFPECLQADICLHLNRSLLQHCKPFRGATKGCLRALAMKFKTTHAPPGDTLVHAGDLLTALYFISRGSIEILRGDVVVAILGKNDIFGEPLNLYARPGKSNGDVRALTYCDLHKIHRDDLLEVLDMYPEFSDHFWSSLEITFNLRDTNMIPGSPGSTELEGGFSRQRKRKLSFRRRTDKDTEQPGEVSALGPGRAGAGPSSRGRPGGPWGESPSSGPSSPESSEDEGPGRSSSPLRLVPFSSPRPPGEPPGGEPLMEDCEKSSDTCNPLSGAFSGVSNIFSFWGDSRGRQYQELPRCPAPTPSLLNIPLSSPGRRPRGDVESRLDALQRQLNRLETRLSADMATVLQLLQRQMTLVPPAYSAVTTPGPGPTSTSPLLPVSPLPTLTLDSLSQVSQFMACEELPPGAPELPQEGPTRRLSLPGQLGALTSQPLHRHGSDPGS
Regarding `Cc1oc(-c2ccc(Cl)cc2)nc1CN1CCC(C(=O)NCCCN2CCCC2=O)CC1`, the “hERG current change (%, negative = inhibition) at 10uM” value is reported as -33.9%.
Then `CCC(=O)Nc1ccc(C(=O)c2ccccc2)cc1`, with -9.96%; and `CCS(=O)(=O)Nc1ccc(C2=NN(C(=O)c3ccccc3)C(c3cccs3)C2)cc1` (stereo not shown), with 4.84%.
Consider `Clc1ccc(Cc2ccccc2)nn1`, for which the “hERG current change (%, negative = inhibition) at 10uM” value is 4.59%.
Regarding `CCCCc1ccc(-c2nc(N)n[nH]2)cc1`, the “hERG current change (%, negative = inhibition) at 10uM” value is 6.27%.
The result for `Cc1ccc(NC(=O)CSc2nnc(C3CC3)n2CC2CCCO2)cc1C` (stereo not shown) reads -24%; that for `c1ccc(CCc2nn3c(-c4ccncc4)nnc3s2)cc1`, -53.9%; that for `CC(=O)c1ccc(S(=O)(=O)N2CCC3(CC2)CC(=O)c2ccccc2O3)cc1`, -42.6%.
The result for `CC12CCC(C(=O)N3CCN(c4ncccn4)CC3)(c3nc4ccccc4nc31)C2(C)C` (stereo not shown) reads -20.2%.
As to `COc1cccc(CNC(=O)CCC2CCCN(Cc3cc(Cl)ccc3O)C2)c1` (stereo not shown), the “hERG current change (%, negative = inhibition) at 10uM” value is -60.6%.
For the compound `O=C(c1ccc2c(c1)OCO2)C1CCCN(Cc2c(F)ccc(F)c2F)C1` (stereo not shown), the “hERG current change (%, negative = inhibition) at 10uM” value is -15.8%.
The result for `O=C(NCC(c1ccco1)N1CCc2ccccc2C1)c1ccccc1Br` (stereo not shown) reads -37.5%; that for `CCOCCCNC(=O)C(NC(=O)c1ccc(NC(C)=O)cc1)c1ccc(C)cc1` (stereo not shown), -20.5%; that for `CCOc1ccc(-n2c(-c3ccc(OC)cc3)c[n+]3c2CCCCC3)cc1.[Br-]`, -76%.
Then `O=C(Cn1nc(Cc2cccnc2)c2ccccc2c1=O)NCC1COc2ccccc2O1` (stereo not shown), with -57.4%; and `C=CCn1c2ccccc2c2nnc(SC(CC)C(=O)Nc3nc(C)c(C(=O)OCC)s3)nc21` (stereo not shown), with -43.9%.
The result for `Cc1ccc2c(c1)C1CN(C)CCC1N2C(=O)c1cccnc1Cl.Cl` (stereo not shown) reads 1.59%.
With `CCN(CC)c1ncc(C#N)c(N)n1`, the “hERG current change (%, negative = inhibition) at 10uM” value is recorded as 8.37%.
Then `CCOc1ccc(Cl)cc1CNCCNCCO.Cl`, with 24.3%; and `CCc1ccc2nc(N(CCN(C)C)C(=O)c3ccc4ccccc4c3)sc2c1.Cl`, with 0.369%; and `COc1ccc(OC)c(NC(=O)CSc2ccc(-c3cccnc3)nn2)c1`, with -17.6%.
As to `CC1(C)CC(=O)c2cnc(NC(=O)C3CCCC3)nc2C1`, the “hERG current change (%, negative = inhibition) at 10uM” value is -12.6%.
Take `Cn1c(SCC2CCCO2)nnc1-c1cccc([N+](=O)[O-])c1` (stereo not shown): the “hERG current change (%, negative = inhibition) at 10uM” value was 8.76%.
Then `O=C(NC1CCN(C(=O)Nc2ccccc2Cl)CC1)c1ccccc1`, with 4.22%.
Turning to `O=C(CNC(=O)C1COc2ccccc2O1)N/N=C/c1ccc([N+](=O)[O-])cc1` (stereo not shown), the “hERG current change (%, negative = inhibition) at 10uM” value was -71.8%.
With `CCCc1cc(=O)oc2cc(OCC(=O)N3CCC(C(N)=O)CC3)ccc12`, the “hERG current change (%, negative = inhibition) at 10uM” value was -6.67%.
On to `COc1ccc(C2=C(C=Nc3c(C)n(C)n(-c4ccccc4)c3=O)C(c3ccccc3C)c3ccccc3O2)cc1OC` (stereo not shown), for which the “hERG current change (%, negative = inhibition) at 10uM” value is reported as 11.7%.
The result for `COc1ccc(C(=O)Nc2ccc3c(c2)nc(CN2CCN(C(C)=O)CC2)n3C)cc1` reads -0.777%; that for `CN(C)c1ccc(C2C3C(=O)N(c4ccc(C(=O)O)cc4)C(=O)C3ON2c2ccccc2)cc1` (stereo not shown), 7.23%; that for `COc1ccc(CN2C(=O)c3oc4ccccc4c(=O)c3C2c2ccc(O)c(OC)c2)cc1` (stereo not shown), 4.88%.
Consider `C#Cc1ccc(CN2CCC(C(=O)Nc3ccc(Oc4ccccc4)nc3)CC2)cc1`, for which the “hERG current change (%, negative = inhibition) at 10uM” value is recorded as -72.3%.
The result for `COc1cc2c(C(=O)N3CCOCC3)c(CSc3ccccc3)n(C)c2cc1Br` reads -6.35%.
The result for `Cc1cc(C)cc(NC(=O)N2CCCC2C(=O)Nc2ccc(-n3cnnn3)c(C)c2)c1` (stereo not shown) reads -12.3%; that for `O=S(=O)(NCc1cccnc1)c1cccc2cccnc12`, 6.44%; that for `CCOc1ccc(OCCC(=O)OCC(=O)NCc2ccc(Cl)cc2)cc1`, 8.85%.
Regarding `CC(OC(=O)C1CC(=O)N(Cc2ccco2)C1)C(=O)Nc1ccccc1[N+](=O)[O-]` (stereo not shown), the “hERG current change (%, negative = inhibition) at 10uM” value is reported as -19.1%.
Turning to `CSc1ccccc1C(=O)C1CCCN(Cc2cnn(-c3ccccc3)c2)C1` (stereo not shown), the “hERG current change (%, negative = inhibition) at 10uM” value is listed as -67.4%.
Then `CC(C)C(=O)Nc1ccc(Sc2ccc(F)cc2)cc1`, with -3.48%; and `COCCCNCC1C(Oc2ccc(Cl)cc2)C(=O)N1c1ccccc1C` (stereo not shown), with -8.54%.
Then `Cc1c(S(=O)(=O)NCCc2ccccc2)c(=O)n(C)c(=O)n1C`, with -1.25%.
Then `Cn1cc(CN2CCC(N3CCNC(=O)CC3)CC2)c(-c2ccccc2F)n1`, with 8.43%; and `COC(=O)/C(=C/N(C)C)C(=O)N1CCN(c2ccc(Cl)c(Cl)c2)CC1`, with -25%; and `Cc1ccc(-n2c(O)c(/C=N/NC(=O)c3ccncc3)c(=O)[nH]c2=O)cc1C`, with 9.71%.
Turning to `CN1C(=O)C(C)(C)c2cc(S(=O)(=O)N3CCCC(C(=O)NCc4ccccc4Cl)C3)ccc21` (stereo not shown), the “hERG current change (%, negative = inhibition) at 10uM” value is 2.18%.
Turning to `Cc1ccc(C)c(N2CCN(S(=O)(=O)c3ccc4c(c3)NC(=O)CO4)CC2)c1`, the “hERG current change (%, negative = inhibition) at 10uM” value is 12.7%.
The result for `C/C(=C\c1ccc(C)o1)C(=O)c1c(C)cc(C)[nH]c1=O` reads 11.5%.
On to `Cc1ccc(C(=O)N(CCCN(C)C)c2nc3ccc(Cl)cc3s2)cc1C.Cl`, for which the “hERG current change (%, negative = inhibition) at 10uM” value is -56.4%.
As to `CCOc1ccc(-c2noc(CCC(=O)O)n2)cc1`, the “hERG current change (%, negative = inhibition) at 10uM” value is listed as -1.59%.
On to `CC(CC(=O)OCC(=O)NCc1ccc(Cl)cc1)c1ccccc1` (stereo not shown), for which the “hERG current change (%, negative = inhibition) at 10uM” value turned out to be -7.65%.
For the compound `O=C(CN1CCN(c2ccc(F)cc2)CC1)Nc1ccc(F)c(F)c1`, the “hERG current change (%, negative = inhibition) at 10uM” value came out at -27.8%.
As for `O=C(NCc1cccnc1)c1cc(Sc2cccc(Cl)c2)nc2ccccc12`, the “hERG current change (%, negative = inhibition) at 10uM” value is given as -15.4%.
The result for `Cc1ccc(C)c2[nH]c(=O)c(CN(CCCN(C)C)C(=O)NCc3ccccc3)cc12` reads -52.2%; that for `CCCn1c(=NC(=O)c2c(-c3c(F)cccc3Cl)noc2C)c(C(=O)OCC)cc2c(=O)n3ccccc3nc21`, 5.26%; that for `CC(=O)c1ccc(NC(=O)Nc2ccncc2)cc1`, 15.3%.
Consider `CCCc1nnc(NC(=O)CCC(=O)NC2CCCCCC2)s1`, for which the “hERG current change (%, negative = inhibition) at 10uM” value was 13.7%.
Consider `CS(=O)(=O)N(CC(=O)N1CCN(Cc2ccccc2)CC1)c1ccc(F)cc1`, for which the “hERG current change (%, negative = inhibition) at 10uM” value is -3.35%.
For the compound `COCCCN1CN=C(NS(=O)(=O)c2ccc(C)cc2)NC1`, the “hERG current change (%, negative = inhibition) at 10uM” value is given as 13.3%.
The result for `CCC1(c2ccccc2)NC(=O)N(CC(=O)Nc2ccccc2C(=O)NC2CC2)C1=O` (stereo not shown) reads -7.31%; that for `Cc1nnc(NC(=O)CCSc2ccccc2)s1`, 1.73%; that for `COc1ccc(CN(C)CC(=O)Nc2ccc(SC(F)F)cc2)cc1OC`, -76.2%.
Then `CCC(CC)C(=O)Nc1cc(C)cc(C)c1`, with 0.735%; and `O=C(CN1CCN(Cc2ccc(Cl)cc2)CC1)N/N=C/c1cccc(F)c1`, with -69.2%; and `Cc1ccc(S(=O)(=O)NCCC(=O)Nc2cc(F)ccc2C)cc1C`, with 2.51%.
Then `O=C(Nc1ccccc1)c1c2c(nc3ccccc13)CCCC2`, with -0.42%.
Take `CC(=O)Nc1nc(S(=O)(=O)c2ccc(C)cc2)c(Cl)s1`: the “hERG current change (%, negative = inhibition) at 10uM” value is -8.1%.
As for `O=C(CN(Cc1ccccc1)C(=O)c1csnn1)NCc1ccc2c(c1)OCO2`, the “hERG current change (%, negative = inhibition) at 10uM” value is reported as -23.4%.
In the case of `CC(=O)c1cccc(CN(C)CC2CCCN(CCc3ccccc3C)C2)c1` (stereo not shown), the “hERG current change (%, negative = inhibition) at 10uM” value was -28.8%.
The result for `Cn1c(CN2CCCC(C(=O)c3ccc4c(c3)OCO4)C2)nc2ccccc21` (stereo not shown) reads -70.5%; that for `O=C(NC1CCS(=O)(=O)C1)c1ccc2c(c1)OCO2` (stereo not shown), 13%.
Then `CCOc1ccc(N2CC(C(=O)N3CCCC3)CC2=O)cc1` (stereo not shown), with -4.65%; and `COc1ccccc1NC(=S)N1C2CCC1CC(NC(=O)NC13CC4CC(CC(C4)C1)C3)C2` (stereo not shown), with -2.49%; and `Cc1cc(C)c(OCC(=O)Nc2cccc(O)c2)cc1C`, with 10.9%.
The result for `COC(=O)c1cc(Cl)nc2ccccc12` reads -7.89%; that for `COc1ccccc1N1CCN(C2=Nc3cccc4cccc2c34)CC1`, -71.5%; that for `Cc1ccc(S(=O)(=O)NNC(=S)Nc2ccccc2)cc1`, 3.05%.
Regarding `COC(=O)C1CCN(Cc2cc(=O)oc3cc(OC)ccc23)CC1`, the “hERG current change (%, negative = inhibition) at 10uM” value is -17.8%.
Take `COc1cc(OC)c(NC(=O)c2ccco2)cc1Cl`: the “hERG current change (%, negative = inhibition) at 10uM” value is -14.3%.
The result for `COc1ccc(S(=O)(=O)N(C)CC(=O)NCc2cccnc2)cc1` reads -31.8%; that for `Cn1cc(-c2nnnn2-c2ccc(Cl)cc2)c(=O)c2ccccc21`, -69.3%; that for `Cc1cc(C)cc(OCC(=O)N2N=C(C(F)(F)F)CC2(O)C(C)(C)C)c1` (stereo not shown), 3.64%.
For `CC(=O)Nc1cccc(OCC(=O)NS(=O)(=O)c2ccc(C)cc2)c1`, the “hERG current change (%, negative = inhibition) at 10uM” value is given as 1.18%.
The result for `CCOC(=O)c1[nH]c2ccccc2c1N=CN(CC)CC` reads -60.8%.
The result for `Cl.NS(=O)(=O)c1ccc(CCNCC#Cc2ccccc2)cc1` reads -21.6%.
As for `COc1ccc(S(=O)(=O)NCc2ccc(C(=O)NCc3cccnc3)cc2)cc1`, the “hERG current change (%, negative = inhibition) at 10uM” value is reported as -1.21%.
Take `CCOc1cc(C(=O)N(C)CC(=O)Nc2cccc(F)c2)ccc1OCC(=O)N1CCCCC1`: the “hERG current change (%, negative = inhibition) at 10uM” value is reported as -14.1%.
